“And” between values parts separate entries of the source, which are not always exact repeats. Equal values may be shown once. Among all 5,500 compounds or so, about 2,000 (36%) were called active. Inconclusive results (about 18%) are left out. Cut-off read from the data, not from the text of the source: active = normalized growth mostly below about 0.91 (no sharp cut-off); inconclusive = no clear call, values can overlap the other calls; inactive = mostly above about 0.92. The list shows a part of the results.
Assay: chemical genetic growth profiling, strain panel (AID 1159580);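 note: tested at 20 µM; growth read once vehicle control cultures reached saturation at 30 °C; 1 = growth at the plate median or of vehicle wells; lower values mean less growth of the strain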
Details: S. cerevisiae deletion strains, growth OD

Measured: normalized growth

CN(C)CCC(c1ccccc1)c1ccccn1 (centres undefined)
inactive: locus YAL013W, strain DEP1, active compounds read low 0.99 | locus YAL021C, strain ccr4, active compounds read low 1.02 | locus YAL026C, strain drs2, active compounds read low 1.02 | locus YAL030W, strain snc1, active compounds read low 1 | locus YAL040C, strain CLN3, active compounds read low 1.01 | locus YBL061C, strain skt5, active compounds read low 1.01 | locus YBR009C, strain hhf1, active compounds read low 1.01 | locus YBR021W, strain FUR4, active compounds read low 1.01 | locus YBR023C, strain chs3, active compounds read low 1.01 | locus YBR171W, strain sec66, active compounds read low 1.03 | locus YBR229C, strain ROT2, active compounds read low 1 | locus YBR231C, strain swc5, active compounds read low 1.01 | locus YBR279W, strain paf1, active compounds read low 1.01 | locus YCL011C, strain gbp2, active compounds read low 1.01 | locus YCL016C, strain dcc1, active compounds read low 1.02 | locus YCL029C, strain bik1, active compounds read low 1 | locus YCL061C, strain MRC1 (second series), active compounds read low 1.01 | locus YCL061C, strain MRC1, active compounds read low 1.01 | locus YCL069W, strain vba3, active compounds read low 1.01 | locus YCR088W, strain abp1, active compounds read low 1 | locus YDL005C, strain med2, active compounds read low 1.02 | locus YDL035C, strain GPR1, active compounds read low 1.01 | locus YDL040C, strain nat1, active compounds read low 1.01 | locus YDL074C, strain BRE1, active compounds read low 0.991 | locus YDL101C, strain DUN1, active compounds read low 1.01 | locus YDL134C, strain PPH21, active compounds read low 1.01 | locus YDL185W, strain tfp1, active compounds read low 1 | locus YDL192W, strain arf1, active compounds read low 1.01 | locus YDR001C, strain nth1, active compounds read low 1.01 | locus YDR069C, strain doa4, active compounds read low 0.994 | locus YDR101C, strain arx1, active compounds read low 1 | locus YDR137W, strain rgp1, active compounds read low 1.03 | locus YDR150W, strain NUM1, active compounds read low 1.01 | locus YDR159W, strain sac3, active compounds read low 1.02 | locus YDR162C, strain NBP2, active compounds read low 1.01 | locus YDR195W, strain ref2 0.981 | locus YDR297W, strain sur2, active compounds read low 1 | locus YDR318W, strain mcm21, active compounds read low 1.01 | locus YDR334W, strain swr1, active compounds read low 1.01 | locus YDR335W, strain msn5, active compounds read low 1.01 | locus YDR363W, strain ESC2, active compounds read low 1.05 | locus YDR388W, active compounds read low 1 | locus YDR392W, strain spt3, active compounds read low 0.973 | locus YDR502C, strain sam2, active compounds read low 0.994 | locus YEL003W, strain gim4, active compounds read low 0.993 | locus YEL037C, strain rad23, active compounds read low 1.02 | locus YEL061C, strain CIN8 (second series), active compounds read low 1.01 | locus YEL061C, strain CIN8, active compounds read low 1 | locus YER002W, strain NOP16, active compounds read low 1.01 | locus YER015W, strain faa2, active compounds read low 1.01 | locus YER016W, strain bim1, active compounds read low 1.01 | locus YER110C, active compounds read low 1 | locus YER111C, strain swi4, active compounds read low 1.03 | locus YER155C, strain BEM2 (second series), active compounds read low 1.02 | locus YER155C, strain BEM2, active compounds read low 1 | locus YER167W, strain BCK2, active compounds read low 1.01 | locus YFR010W, strain ubp6, active compounds read low 1.01 | locus YGL078C, strain dbp3, active compounds read low 0.991 | locus YGL086W, strain mad1, active compounds read low 0.997 | locus YGL167C, strain pmr1, active compounds read low 1.02 | locus YGL173C, strain kem1, active compounds read low 1.01 | locus YGL227W, strain vid30, active compounds read low 1.02 | locus YGL240W, strain doc1, active compounds read low 0.999 | locus YGL248W, strain PDE1, active compounds read low 1 | locus YGL253W, strain hxk2, active compounds read low 1.02 | locus YGR135W, strain pre9, active compounds read low 1.01 | locus YGR229C, strain SMI1, active compounds read low 0.992 | locus YGR252W, strain gcn5, active compounds read low 0.948 | locus YHR013C, strain ard1, active compounds read low 1.03 | locus YHR027C, strain rpn1, active compounds read low 1.03 | locus YHR030C, strain SLT2, active compounds read low 1.01 and 0.972 | locus YHR079C, strain IRE1 (second series), active compounds read low 1.01 | locus YHR079C, strain IRE1, active compounds read low 0.975 | locus YHR094C, strain hxt1, active compounds read low 1 | locus YHR129C, strain ARP1, active compounds read low 0.998 | locus YHR142W, strain chs7, active compounds read low 1.01 | locus YHR200W, strain rpn10, active compounds read low 0.998 | locus YIL066C, strain RNR3, active compounds read low 1.01 | locus YIL073C, strain SPO22, active compounds read low 1.04 | locus YIL125W, strain kgd1, active compounds read low 1.01 | locus YIR030C, strain dcg1, active compounds read low 1.01 | locus YJL092W, strain hpr5, active compounds read low 1.01 | locus YJL095W, strain BCK1 (second series), active compounds read low 1.01 | locus YJL095W, strain BCK1, active compounds read low 0.99 and 0.976 | locus YJL115W, strain asf1, active compounds read low 1.01 | locus YJL129C, strain trk1, active compounds read low 1.01 | locus YJL134W, strain LCB3, active compounds read low 1.01 | locus YJL154C, strain vps35, active compounds read low 1.01 | locus YJL164C, strain tpk1, active compounds read low 1.01 | locus YJL166W, strain qcr8, active compounds read low 1 | locus YJL168C, strain set2, active compounds read low 1.01 | locus YJL187C, strain SWE1 (second series), active compounds read low 1.01 | locus YJL187C, strain SWE1, active compounds read low 1 | locus YJR043C, strain POL32, active compounds read low 0.997

Reference: PubChem BioAssay AID1159580 (chemical genetic matrix, 2015)
